Assay outcomes deposited in PubChem BioAssay by National Center for Advancing Translational Sciences (NCATS).
APEX1 inh – inhibitors of human APE1 endonuclease | P27695 | hit rate 0.35% among 350,000 | recombinant APE1, TAMRA/BHQ-2 abasic DNA cleavage fluorescence | Potency, µM (top dose mostly 65.8 µM), usual class: inhibitors; note: nearly all actives have a fitted effect of over 55% in size
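Enzyme (0.75 nM final) and test compound are incubated 15 min at room temperature before adding 50 nM quenched THF abasic-site duplex. Cleavage dequenches TAMRA, followed at 525/598 nm over three reads one minute apart.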
RECQ1 inh – RECQ1 (human) helicase inhibition; P46063; RECQ1 DNA unwinding, red fluorescence kinetic read; Potency, µM (doses to about 57.3 µM), most hits filed as inhibitors; hit rate 0.54% among 240,000; AID 2549; note: nearly all actives have a fitted effect of over 30% in size
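RECQ1T1 50 nM; forked duplex (20 bp + 30-nt ss tails) 200 nM, ATP 2 mM final; pH 8.0, 2 mM MgCl2, 2.5 ug/ml poly(dI-dC); 15 min compound preincubation; discontinuous kinetic read over 2 h at RT.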
BLM helicase inh – blocks DNA unwinding by human BLM helicase | P54132 | recombinant BLM DNA unwinding, fluorescence dequenching | Potency, µM (series often up to 56.1 µM), hits mostly inhibitors | hit rate 0.2% among 350,000 | AID 2528; note: nearly all actives have a fitted effect of over 35% in size
Target sequence (P54132 whole entry, looked up): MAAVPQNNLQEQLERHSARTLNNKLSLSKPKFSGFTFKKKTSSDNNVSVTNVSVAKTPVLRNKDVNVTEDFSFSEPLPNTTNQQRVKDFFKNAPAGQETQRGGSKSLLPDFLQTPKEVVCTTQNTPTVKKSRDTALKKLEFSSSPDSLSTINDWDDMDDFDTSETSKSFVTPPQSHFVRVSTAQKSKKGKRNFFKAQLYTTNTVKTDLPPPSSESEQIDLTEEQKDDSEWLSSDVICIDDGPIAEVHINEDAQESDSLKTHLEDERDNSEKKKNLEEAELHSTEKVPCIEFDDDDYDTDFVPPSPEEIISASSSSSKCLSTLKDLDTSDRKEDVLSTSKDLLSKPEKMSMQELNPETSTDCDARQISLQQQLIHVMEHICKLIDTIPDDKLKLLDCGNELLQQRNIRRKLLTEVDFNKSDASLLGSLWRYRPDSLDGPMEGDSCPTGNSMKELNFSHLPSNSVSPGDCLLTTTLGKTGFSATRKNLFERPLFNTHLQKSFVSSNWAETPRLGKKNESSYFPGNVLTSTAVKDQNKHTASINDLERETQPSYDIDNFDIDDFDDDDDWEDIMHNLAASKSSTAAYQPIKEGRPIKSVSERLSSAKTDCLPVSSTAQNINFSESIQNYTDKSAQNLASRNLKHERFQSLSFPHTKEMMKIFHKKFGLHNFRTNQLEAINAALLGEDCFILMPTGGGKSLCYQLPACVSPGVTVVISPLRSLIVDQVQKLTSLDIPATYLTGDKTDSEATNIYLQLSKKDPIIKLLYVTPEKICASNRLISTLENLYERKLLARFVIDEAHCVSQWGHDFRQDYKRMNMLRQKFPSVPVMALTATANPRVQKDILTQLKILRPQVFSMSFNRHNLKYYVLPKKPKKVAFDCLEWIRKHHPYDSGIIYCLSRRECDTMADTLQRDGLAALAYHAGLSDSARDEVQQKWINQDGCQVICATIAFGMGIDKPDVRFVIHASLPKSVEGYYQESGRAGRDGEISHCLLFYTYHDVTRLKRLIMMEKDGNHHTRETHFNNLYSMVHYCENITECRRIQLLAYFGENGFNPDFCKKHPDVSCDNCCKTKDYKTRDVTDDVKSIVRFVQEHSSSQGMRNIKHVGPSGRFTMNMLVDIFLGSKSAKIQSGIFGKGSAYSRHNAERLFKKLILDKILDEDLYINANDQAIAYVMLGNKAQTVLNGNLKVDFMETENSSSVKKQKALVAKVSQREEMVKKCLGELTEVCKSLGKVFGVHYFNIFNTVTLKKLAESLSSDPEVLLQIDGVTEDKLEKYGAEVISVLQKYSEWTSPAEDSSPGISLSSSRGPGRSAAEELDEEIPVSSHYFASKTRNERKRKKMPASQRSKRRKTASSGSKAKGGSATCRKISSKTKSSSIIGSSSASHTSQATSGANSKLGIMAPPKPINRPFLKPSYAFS
JMJD2E inh – inhibitors of human JMJD2E histone demethylase; JMJD2E catalytic domain, FDH-coupled NADH fluorescence (FDH is formaldehyde dehydrogenase); Potency, µM (top dose mostly 57.1 µM), most hits filed as inhibitors; hit rate 1.6% among 230,000; AID 2147; active = well fitted inhibition curve with a large enough effect, not every such curve was filed as active; inconclusive = small, poorly fitted or top-dose-only effect, or another doubt; inactive = no such curve, though single readings can be large or run the other way; note: nearly all actives have a fitted effect of over 50% in size
TDP1 inh – inhibitors of human tyrosyl-DNA phosphodiesterase TDP1 | recombinant TDP1, AlphaScreen DNA substrate cleavage | Potency, µM (highest dose often 130 µM), actives largely listed as inhibitors | hit rate 0.28% among 350,000; note: nearly all actives have a fitted effect of over 40% in size
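Compounds were preincubated with Tdp1 (1 nM final) for 15 min at room temperature before substrate (15 nM final) started a 5 min reaction; beads (10 ug/ml final) were then added for 10 min before AlphaScreen detection.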
GCN5L2 inh-1 – inhibitors of human GCN5L2 histone acetyltransferase | Q92830 | GCN5L2 HAT assay, ThioGlo1 CoA-SH fluorescence | Potency, µM (series often up to 58.9 µM), actives largely listed as inhibitors | hit rate 0.21% among 390,000 | AID 504327
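Titration-based screen in which CoA formation is detected via maleimide probe ThioGlo1 (50uM) turning fluorescent on thiol reaction; substrates H3(1-25) 75uM and acetyl-CoA 70uM, GCN5L2 20nM, 20 min incubation at room temperature.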
GCN5L2 inh-2 – human KAT2A HAT inhibition, hit confirmation; GCN5L2 HAT, ThioGlo1 CoA fluorescence, 20 min; Potency, µM, hits mostly inhibitors; shares compounds with GCN5L2 inh-1; hit rate 70% among 140
A number is an active result; n = inactive; u = inconclusive; x = no result given; [ ] = remark or other dose. Only a selection was taken, and hits are over-represented in it overall. Unless noted, calls come from the whole dose curve; as a rule, active = well fitted curve in the direction sought with a large enough effect; inconclusive = small, poorly fitted or top-dose-only effect, or another doubt; inactive = no such curve, though single readings can be large; an effect the other way counts as inactive or inconclusive.

SMILES	APEX1 inh	RECQ1 inh	BLM helicase inh	JMJD2E inh	TDP1 inh	GCN5L2 inh-1	GCN5L2 inh-2
CN(C)/C=C1\C=C2C(=O)c3ccccc3N2C1=O	n	u	n	n	n	17.8µM	36.3
CC(C)c1ccc(S(=O)(=O)/N=C2\C=C(NS(=O)(=O)c3ccccc3)C(=O)c3ccccc32)cc1	n	x	n	x	x	22.4µM	9.13
CCOc1ccc(NS(=O)(=O)c2ccc(NS(=O)(=O)c3ccccc3)cc2)cc1	n	n	n	n	n	n[0.501 µM]	x
CCOc1ccc(/C=C(/NC(=O)c2ccccc2Cl)C(=O)O)cc1	n	n	n	n	n	n	x
Nc1c(C(=O)NCc2ccco2)sc2nc(N3CCOCC3)c3c(c12)CCCC3	u	n	n	u	n	u	u
CC1CC=CC2C1C(=O)N(Cc1ccccc1)C2c1ccc(-c2cc3ccccc3s2)cc1F (stereo unspecified)	n	n	n	x	n	x	x
Cc1cc2c(s1)c1cnn(Cc3cccc(F)c3)c(=O)c1n2C	x	x	x	x	n	x	x
Cc1ccc(NS(=O)(=O)c2cccc3nsnc23)cc1	n	n	n	n	n	n	x
Cc1nn(-c2ccc(F)cc2)c(Cl)c1/C=N/NC(=O)c1ccc(O)cc1	n	n	n	n	n	n	x
CCOc1ccc(-n2c(C)cc(/C=C3/C(=N)N4C(=NC3=O)SN=C4S(C)(=O)=O)c2C)cc1	n	n	n	u	n	32µM	u
COC(=O)c1cc2ccccc2oc1=O	n	n	n	u	n	n	x
Cc1ccc(S(=O)(=O)Nc2cccc3ccc[n+](C)c23)cc1	n	n	n	x	n	x	x
O=C(Nc1ccc(-c2nc3ccccc3s2)c(O)c1)C1=COCCO1	u	n	n	u	n	25µM	23
COc1ccc(CC(=O)n2[nH]c(=O)ccc2=O)cc1OC	u	n	n	n	n	u	36.3
